Assay outcomes as filed in PubChem BioAssay.
The list is not random: actives were taken first. Their share in the collection is about 4.4%.
TIM10 inh: inhibits growth of TIM10 yeast strain. S. cerevisiae TIM10 strain growth, BacTiter-Glo luminescence, 24 h. 1.4% of 330,000 active. inhibition, % at 10 µM;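 active means inhibition of 40% or more at the single tested concentration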;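 further: wild-type TIM10 isogenic control strain grown at permissive 25 °C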
tim23-1 inh: growth inhibitors of tim23-1 mutant yeast. S. cerevisiae tim23-1 growth, BacTiter-Glo luminescence, 24 h. inhibition, % at 20 µM. 1.3% of 330,000 active;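 active means growth inhibition of the mutant yeast at or above 50%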;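 further: temperature-sensitive mutant grown at 25 °C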
Mot1-301 SUMO: blocks SUMOylation pathway, rescuing yeast Mot1-301 growth | S. cerevisiae Mot1-301 growth rescue, ATP luminescence, 38.5C; percent above DMSO median, 100 means doubled | growth rescue, % at 18.8 µM | 1% of 320,000 active | AID 2716;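 active means every valid replicate shows activation above 250% relative to neutral control wells; inactive means the rest, any valid replicate at or below 250%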
tim10-1 inh: inhibits growth of tim10-1 mutant yeast; S. cerevisiae tim10-1 ts strain growth, BacTiter-Glo, 24 h; inhibition, % at 20 µM; 2.2% of 330,000 active;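 active means inhibition of at least 40%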;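 further: mutant grown at 25 °C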
PfHsp90 yeast 2: inhibits growth of yeast expressing Plasmodium falciparum Hsp90; AID 504621; 0.32% of 310,000 active; S. cerevisiae expressing PfHsp90, BacTiter-Glo ATP, 48 h; yeast lacking PDR1 and PDR3 efflux regulators; inhibition, % at 9.4 µM;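 active means every replicate shows inhibition above about 80%, whatever the replicate mean, limit read from the data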
tim10-1 confirm: confirmation of tim10-1 mutant yeast growth inhibitors. shares compounds with tim10-1 inh. S. cerevisiae tim10-1 ts strain growth, BacTiter-Glo, 24 h. inhibition, % at 20 µM. 56% of 7,400 active;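 active means inhibition of yeast growth at or above a set limit in either of two repeat tests at 20 µM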;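 further: tim10-1 mutant grown at permissive 25 °C to find synthetic lethal compounds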
TIM10 conf: confirmation of TIM10 yeast growth inhibitors; inhibition, % at 10 µM; 63% of 4,600 active; S. cerevisiae tim10 strain growth, BacTiter-Glo luminescence, 24 h; shares compounds with TIM10 inh; AID 463215;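 active means inhibition of yeast growth at or above a set limit in either of two replicates at 10 µM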; further: this counterscreen used the strain with wild-type TIM10
Numbers stand for hits; – = inactive; · = no result shown.

SMILES | TIM10 inh | tim23-1 inh | Mot1-301 SUMO | tim10-1 inh | PfHsp90 yeast 2 | tim10-1 confirm | TIM10 conf
O=C(O)c1cc(-c2ccc3c(c2)OCO3)nc2ccccc12 | – | – | – | – | – | · | ·
COc1ccc(CC(=O)OCCc2cc3cc(OC)c(OC)cc3c(=O)o2)cc1 | – | – | – | – | – | · | ·
CCCCOc1ccc(OC(=O)Nc2cc(Cl)ccc2OC)cc1 | – | – | – | – | – | · | ·
Cc1cc(Cl)ccc1OCC(=O)Nc1nc(-c2cccs2)cs1 | 43 | – | – | 49 | – | 41 | –
CCCCC(=O)Oc1c(S(=O)(=O)c2ccc(C)cc2)c(C)nn1C(C)(C)C | – | – | – | – | – | · | ·
CCC(C(=O)O/N=C(\N)c1ccc(Cl)cc1)c1ccccc1 (centres undefined) | 63 | – | – | 75 | – | 63 | 71
CC1C/C(=N\NC(=S)NCc2ccccc2)CC(C)(C)C1 (centres undefined) | 54 | – | · | 58 | – | 48 | 45
Cc1ccc(C(=O)ON=C2CCN(c3ccc([N+](=O)[O-])cc3)CC2)cc1 | 61 | – | – | 53 | – | 49 | 63
CCOc1ccc(C2(C)NC(=O)N(CCN(C)C)C2=O)cc1 (centres undefined) | – | – | – | – | – | · | ·
O=[N+]([O-])c1ccccc1C1Nc2cccc3cccc(c23)N1 | 57.0 | – | – | 85.0 | – | 76.2 | 68.5
CCC(C)N(CC(=O)Nc1cccc(C)c1C)C(=O)CCl (centres undefined) | 54 | – | – | 53 | – | 47 | 46
COc1ccc(Nc2nc3ccccc3nc2C)cc1 | – | – | – | – | – | · | ·
Cc1ccc(CN(C(=O)c2csnn2)C(C(=O)NC2CCCC2)c2cccnc2)cc1 (centres undefined) | – | – | – | – | – | · | ·
Cc1cc(C)c(C(=O)c2cccs2)c(C)c1 | · | · | · | · | – | · | ·
Cc1ccccc1NC(=S)NCc1ccc2c(c1)OCO2 | – | – | – | – | · | · | ·
c1csc(C2Nc3cccc4cccc(c34)N2)c1 | 48 | – | – | 53 | – | 52 | –
CC(=O)Nc1ccc(N(C(=O)CNC(=O)c2ccco2)C(C(=O)NC2CCCC2)c2ccco2)cc1 (centres undefined) | – | – | – | – | – | · | ·
Cc1ccc(CNC(=O)CCNS(=O)(=O)c2ccc(C)cc2)cc1 | – | – | – | – | – | · | ·
COc1ccc2oc(C(=O)N3CCCc4ccccc43)c(C)c2c1 | – | – | – | – | · | · | ·
CC(C)(C)OC(=O)N[C@H](C(=O)OC(C)(C)C)c1ccccc1 | – | – | – | – | · | · | ·
CC1CCCCC1NC(=O)CCCn1c(=S)[nH]c2ccccc2c1=O (centres undefined) | – | – | – | – | · | · | ·
CCOC(=O)C1CCN(C(=S)Nc2ccccc2)CC1 | – | – | – | – | – | · | ·
Cc1cc(Cl)ccc1Oc1ccccc1C(=O)CC#N | – | – | – | 52 | – | 38 | ·
COC(=O)C(=C/C(C)=C/c1cccnc1)C(=O)OC | 50 | – | – | 50 | – | 41 | 46
Cc1ccc(O)c(C(=O)/C=C/c2ccc3c(c2)OCCO3)c1 | 59 | – | – | 55 | – | 54 | 50
SMILES | TIM10 inh | tim23-1 inh | Mot1-301 SUMO | tim10-1 inh | PfHsp90 yeast 2 | tim10-1 confirm | TIM10 conf
COC(=O)Nc1ccc(S(=O)(=O)N2CCC(Cc3ccccc3)CC2)cc1 | 45 | – | – | 45 | – | 40 | –
O=c1cc(SCc2ccc(Cl)cc2Cl)nc[nH]1 | · | · | · | · | – | · | ·
CC(C)Cc1nnc(NC(=O)CCC(=O)N2CCN(c3ccc(Cl)cc3)CC2)s1 | – | – | – | – | – | · | ·
C/C(=N\NC(=S)Nc1ccccc1C)c1ccc(O)cc1 | – | – | – | – | · | · | ·
Cc1noc(C)c1C(=O)Nc1nc(C23CC4CC(CC(C4)C2)C3)cs1 | 48.2 | – | – | 52.4 | – | 37.8 | 39.0
COc1ccccc1NC(=O)Cc1ccsc1 | – | – | – | – | – | · | ·
O=C(Nc1cccc(Cl)c1N1CCCC1)c1ccc([N+](=O)[O-])o1 | 40.1 | – | – | 46.9 | – | 41.0 | –
CCOc1cc(N2CCOCC2)c(OCC)cc1NC(=O)COC(=O)c1cc2ccccc2cc1O | – | – | – | – | – | · | ·
COc1cc2c(cc1OC)CN(C(=O)c1ccc(-c3ccccc3)cc1)CC2 | – | – | – | 49.3 | – | 37.9 | ·
O=S(=O)(NCCNc1ncc(C(F)(F)F)cc1Cl)C(F)(F)F | 44.7 | – | – | 54.7 | – | 45.6 | –
CC(=O)OCCCNc1cc(Sc2nc3ccccc3s2)c2nonc2c1[N+](=O)[O-] | 85 | – | – | 91 | – | 91 | –
CCC(C)(C)n1nnnc1C(c1ccc(OC)c(OC)c1)N1CCN(c2ccccc2)CC1 (centres undefined) | – | – | – | – | – | · | ·
CC(C)(C)NC(=O)c1ccc2c(c1)C1C3CCC(C3)C1C(c1ccccc1)N2 (centres undefined) | 42 | – | – | 44 | – | 34 | –
Cc1cc(N)n2ncc(-c3ccc(F)cc3)c2n1 | – | – | – | 50.0 | – | 38.8 | ·
O=C(/C=C/c1cccc([N+](=O)[O-])c1)c1ccc2c(c1)OCCO2 | 46.9 | – | – | 41.2 | – | 49.7 | 46.6
CCc1ccc2oc(-c3cccc(N)c3)nc2c1 | – | – | – | – | – | · | ·
O=C1/C(=C/c2ccncc2)CCc2ccccc21 | 45 | – | – | 50 | – | 56 | 55
CCN1CCN(c2cc3c(nn2)Oc2ccccc2N3C)CC1 | 77 | – | – | 44 | – | 57 | 71
CC(=O)c1ccc(NC(=O)c2ccc([N+](=O)[O-])o2)cc1 | 80.8 | – | – | 56.9 | – | 42.9 | 89.8
Cc1cc(Br)c2c(c1)/C(=C/C(=O)c1cccs1)C(=O)N2 | 49.9 | – | – | 47.4 | 87.8 | 33.9 | 68.1
Cc1onc(-c2ccccc2)c1C(=O)Nc1ccc(NC(=O)c2c(-c3ccccc3)noc2C)cc1 | – | – | – | – | – | · | ·
CCCc1cc(NCCN(C)C)n2c(nc3ccccc32)c1C#N | – | – | – | – | – | · | ·
CN(C)c1ccc(C2Nc3cccc4cccc(c34)N2)cc1 | 66 | – | – | 57 | – | 58 | 67
COc1ccc(N2CCN(C(=O)c3cn(C4CCCC4)c(=O)c4c3c3ccccc3n4C)CC2)cc1 | – | – | – | – | – | · | ·
COc1cc(Cl)c(C)cc1NC(=S)NN | – | – | – | 41 | – | – | ·
COc1ccc(NC(=O)COc2cccc(-n3cnnn3)c2)cc1Cl | – | – | – | – | · | · | ·
Cn1c2ccccc2c2c(C(=O)N3CCN(c4ccccn4)CC3)cn(C3CCCC3)c(=O)c21 | 47.4 | – | – | 40.3 | – | – | 40.9
